Test [1] in a line: qHTS of pediatric cancer cell lines to identify multiple opportunities for drug repurposing: Primary screen for LAN-5 cells (AID 1347100). In short, it runs like this: (§1)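 Cells (500-1,000/well) in growth media were settled 5 h at 37 degrees C, then given compounds for 48 h. Viability was read as CellTiter-Glo luminescence. Primary runs used MIPE at 11 points (0.78 nM-46 µM) and NPC at 8 points (0.59 nM-46 µM); follow-ups used 11 points.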

A short description of test [2]: qHTS of pediatric cancer cell lines to identify multiple opportunities for drug repurposing: Primary screen for BT-12 cells (AID 1347101). Note: nearly all actives have a fitted effect of over 25% in size. In short, it runs like this: (§2)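 Cells (500-1,000/well) rested 5 h, then received compounds for 48 h; metabolically active cells were measured by CellTiter-Glo luminescence. Final concentrations spanned up to 46 µM (MIPE, 11-point) or 0.59 nM-46 µM (NPC, 8-point) in primary screens, 11-point in follow-ups.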
A general note: qHTS replaces the single test concentration by a dilution series.

Test [3] is described as follows: qHTS of pediatric cancer cell lines to identify multiple opportunities for drug repurposing: Primary screen for Rh18 cells (AID 1347102). Note: nearly all actives have a fitted effect of over 65% in size. In short, it runs like this:
as §1

The nature of test [4]: qHTS of pediatric cancer cell lines to identify multiple opportunities for drug repurposing: Primary screen for OHS-50 cells (AID 1347103). Note: nearly all actives have a fitted effect of over 40% in size. In short, it runs like this:
as §2

Test [5] can be described thus: qHTS of pediatric cancer cell lines to identify multiple opportunities for drug repurposing: Primary screen for RD cells (AID 1347104). Note: nearly all actives have a fitted effect of over 55% in size. Put shortly: (§3)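 ATP-based luminescence (CellTiter-Glo) quantifies viability after a 48-hour exposure. Compounds are dosed across 8 or 11 final concentrations; DMSO and 2.3 µM bortezomib serve as controls.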
The nature of test [6]: qHTS of pediatric cancer cell lines to identify multiple opportunities for drug repurposing: Primary screen for MG 63 (6-TG R) cells (AID 1347105). Note: nearly all actives have a fitted effect of over 50% in size. Put shortly: as §3
A short description of test [7]: qHTS of pediatric cancer cell lines to identify multiple opportunities for drug repurposing: Primary screen for control Hh wild type fibroblast cells (AID 1347106). Note: nearly all actives have a fitted effect of over 55% in size. Put shortly:
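Viability after 48 h compound treatment at 37C, 500-1,000 cells/well, read as ATP luminescence with CellTiter-Glo. Primary screens used 11-point (MIPE, 0.78 nM-46 µM) or 8-point (NPC, 0.59 nM-46 µM) final concentrations; follow-up screens used 11-point dilutions.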

Test [8] can be described thus: qHTS of pediatric cancer cell lines to identify multiple opportunities for drug repurposing: Primary screen for Rh30 cells (AID 1347107). Note: nearly all actives have a fitted effect of over 75% in size. In short, it runs like this: as §1
Test [9] is described as follows: qHTS of pediatric cancer cell lines to identify multiple opportunities for drug repurposing: Primary screen for Rh41 cells (AID 1347108). Note: nearly all actives have a fitted effect of over 70% in size. Put shortly:
as §3

Test [10] can be described thus: qHTS of pediatric cancer cell lines to identify multiple opportunities for drug repurposing: Confirmatory screen for NB1643 cells (AID 1347109). Note: nearly all actives have a fitted effect of over 45% in size. In short, it runs like this: as §1

This passage reports Potency results from PubChem BioAssay (NCATS).

Where “and” joins values, the source holds several entries; their conditions need not be identical. Equal values may be shown once. Records with an inconclusive call do not appear. Values without a mark were called inactive. Calls of active or inactive are those of the source. Calls come from the whole dose curve; as a rule, active = well fitted curve in the direction sought with a large enough effect; inconclusive = small, poorly fitted or top-dose-only effect, or another doubt; inactive = no such curve, though single readings can be large; an effect the other way counts as inactive or inconclusive.
Potency is the fitted concentration of half-maximal effect.

`CNC[C@H](O)c1ccc(O)c(O)c1`: the Potency result in test [1], in test [2], in test [3], in test [4], in test [5] and in test [6] was “inactive” each time. For the same compound, the Potency result in test [7], in test [8] and in [9] was “inactive” each time.
Regarding `CCC1=C(C)CN(C(=O)NCCc2ccc(S(=O)(=O)NC(=O)NC3CCC(C)CC3)cc2)C1=O` (stereo not drawn), the Potency result in test [1], in test [2], in test [3], in [4], in test [5] and in test [6] was “inactive” throughout. Moreover, the Potency entry in test [7], in [8] and in test [9] was “inactive” throughout.
For `CN(C)c1ccc2nc3ccc(=[N+](C)C)cc-3sc2c1`, the Potency was 1.68 µM (active) in [1]; 6.85 µM (active) and 3.09 µM (active) in test [2]; 7.43 µM (active) and 3.35 µM (active) in [3]; 1.37 µM (active) and 872 nM (active) in [4]; 2.35 µM (active) and 3.76 µM (active) in test [5]; 3.72 µM (active) and 2.11 µM (active) in test [6]. Further, the Potency was 11.9 µM (active) in [7]; 5.9 µM (active) and 6.68 µM (active) in test [9]; 3290 nM (active) in test [10].
With `O=C(O)c1cc(=O)c2c(OCC(O)COc3cccc4oc(C(=O)O)cc(=O)c34)cccc2o1`, the Potency entry in test [1], in [2], in test [3], in test [4], in [5] and in test [6] was “inactive” in each case. Further, the Potency entry in test [7], in [8] and in test [9] was “inactive” throughout.
In the case of `CCOC(=O)C1=C(O)C(=O)N(Cc2ccccc2)C1`, the Potency entry in test [1], in test [2], in [3], in test [4], in [5] and in [6] was “inactive” throughout. The Potency entry in [7], in [8] and in test [9] was “inactive” in each case.
In the case of `CS(=O)(=O)OCCCCOS(C)(=O)=O`, the Potency result in test [1], in [2], in test [3], in [4], in test [5] and in test [6] was “inactive” in each case. The Potency entry in test [7], in [8], in test [9] and in test [10] was “inactive” each time.
For `CCN(CC)C(=S)SSC(=S)N(CC)CC`, the Potency in test [1] is 23.5 nM (active) and 39.4 nM (active); in test [2] it was 15.3 nM (active) and 72.7 nM (active) and 174 nM (active); in test [3] it was 33.2 nM (active) and 70 nM (active) and 376 nM (active); in test [4], 43.2 nM (active); in test [5] it was 11.8 nM (active) and 35.1 nM (active) and 150 nM (active); in test [6], 37.2 nM (active). The Potency in test [7] was 166 nM (active) and 111 nM (active) and 1.19 µM (active); in test [9], 13.2 nM (active) and 70 nM (active); in test [10], 8270 nM (active).
Take `CNC[C@@H](O)[C@@H](O)[C@H](O)[C@H](O)CO`: the Potency entry in test [1], in test [2], in [3], in test [4], in test [5] and in test [6] was “inactive” each time. For the same compound, the Potency result in test [7], in [8] and in test [9] was “inactive” each time.
For the compound `C=C(c1ccc(C(=O)O)cc1)c1cc2c(cc1C)C(C)(C)CCC2(C)C`, the Potency result in test [1], in test [2], in [3], in test [5], in test [6] and in [7] was “inactive” each time. For the same compound, the Potency entry in test [8], in test [9] and in test [10] was “inactive” throughout. Moreover, in test [4], the Potency was 3890 nM (active).
On to `S=c1nc[nH]c2nc[nH]c12`, for which the Potency was 1.5 µM (active) and 2.96 µM (active) in test [1]; 15.5 µM (active) and 24.3 µM (active) in test [2]; 2.19 µM (active) and 3.06 µM (active) in test [4]. In addition, the Potency entry in test [3], in test [5], in test [6], in [7] and in [9] was “inactive” in each case.
Consider `NNc1nncc2ccccc12`, for which the Potency result in [1], in test [2], in test [3], in [4], in [5] and in [6] was “inactive” each time. Moreover, the Potency entry in [7], in test [8] and in test [9] was “inactive” in each case.
On to `CC(C)C[C@H](NC(=O)[C@H](Cc1ccccc1)NC(=O)c1cnccn1)B(O)O`, for which the Potency in test [1] was 0.0166 µM (active); in test [2] it was 43.2 nM (active); in [3] it was 29.6 nM (active); in test [4], 87.1 nM (active); in test [5], 53.1 nM (active); in test [6], 23.5 nM (active). The Potency in test [7] was 0.0743 µM (active); in test [8] it was 93.5 nM (active); in test [9], 29.6 nM (active); in test [10], 36.9 nM (active).
As for `CCOc1cc(CC(=O)N[C@@H](CC(C)C)c2ccccc2N2CCCCC2)ccc1C(=O)O`, the Potency entry in [1], in test [2], in test [3], in test [4], in test [5] and in test [6] was “inactive” in each case. In addition, the Potency result in test [7], in [8], in [9] and in test [10] was “inactive” throughout.
Take `O=C(O)CCNC(=O)c1ccc(N=Nc2ccc(O)c(C(=O)O)c2)cc1`: the Potency entry in test [1], in test [2], in [3], in test [4], in [5] and in test [6] was “inactive” throughout. Further, the Potency entry in test [7], in [8] and in test [9] was “inactive” throughout.
For `C=CCc1cc(OC)c(O)c(C(=O)NCCO)c1`, the Potency entry in test [1], in test [2], in [3], in test [4], in [5] and in [6] was “inactive” throughout. The Potency result in [7], in test [8] and in [9] was “inactive” throughout.
With `Nc1ccn([C@@H]2O[C@H](CO)[C@@H](O)C2O)c(=O)n1` (stereo partly drawn), the Potency result in test [1], in test [2], in [3], in test [4], in [5] and in [6] was “inactive” each time. In addition, the Potency result in test [7], in [8], in test [9] and in [10] was “inactive” throughout.
Consider `Oc1ccc(OCc2ccccc2)cc1`, for which the Potency result in test [1], in test [2], in test [3], in test [4], in [5] and in [6] was “inactive” each time. The Potency entry in test [7], in test [8] and in test [9] was “inactive” each time.
For the compound `C[Se]CCC(N)C(=O)O` (stereo not drawn), the Potency entry in test [1], in test [2], in [3], in test [4], in test [5] and in test [6] was “inactive” throughout. Besides, the Potency entry in test [7] and in test [9] was “inactive” each time.
Consider `O=Nc1c(-c2c(O)[nH]c3cc(Br)ccc23)[nH]c2ccccc12`, for which the Potency in test [1] was 18.7 µM (active); in test [2], 24300 nM (active); in test [3] it was 18700 nM (active); in test [4], 19300 nM (active); in [5], 16600 nM (active); in test [6], 18700 nM (active). Moreover, the Potency was 18700 nM (active) in test [8] and 14800 nM (active) in test [9]. In test [7], the Potency result was “inactive”.
Turning to `C[C@]12CCC(=O)C=C1CC[C@@H]1[C@H]2[C@@H](O)C[C@@]2(C)[C@H]1CC[C@]2(O)C(=O)CO`, the Potency entry in test [1], in test [2], in [3], in test [4], in test [5] and in test [6] was “inactive” each time. The Potency entry in test [7], in test [8], in [9] and in test [10] was “inactive” in each case.
As for `COc1ccc(C2(C#N)CCC(C(=O)O)CC2)cc1OC1CCCC1` (stereo not drawn), the Potency result in test [1], in test [2], in test [3], in [4], in test [5] and in [6] was “inactive” throughout. The Potency result in test [7], in [8] and in test [9] was “inactive” throughout.
